According to PubChem BioAssay (NCATS):
Records with an inconclusive call do not appear. Entries that show only a call come without a potency. Calls of active or inactive are those of the source. The call rests on the fitted dose curve; in most records, active means well fitted inhibition curve with a large enough effect; inconclusive means small, poorly fitted or top-dose-only effect; inactive means flat fitted curve, though single readings scatter. Where a SMILES comes first, the peptide text is derived from it.

assay: P-glycoprotein substrates identified in KB-8-5-11 adenocarcinoma cell line, qHTS therapeutic library screen (AID 1346987); details: KB-8-5-11 (P-gp overexpressing) viability, CellTiter-Glo, 72 h; series mostly up to 44.5 µM; further: nearly all actives have a fitted effect of over 65% in size
Excerpt: The ATP-binding cassette transporters P-glycoprotein (P-gp) is known to limit brain penetration of many chemotherapy drugs. […] As such, we developed a high-throughput screen (HTS) to identify substrates of P-gp from a series of chemical libraries including the National Center for Advancing Translational Sciences Pharmaceutical Collection NPC, 2,816 compounds), testing a total of 10,804 compounds, most of which have known mechanisms of action. We used the CellTiter-Glo viability assay to test library compounds against the parental KB-3-1 human cervical adenocarcinoma cell line and the colchicine-selected sub-line KB-8-5-11 that over-expresses P-gp. KB-8-5-11 cells were also tested in the presence of a P-gp inhibitor (tariquidar) to assess reversability of transporter-mediated resistance. Of the tested compounds, a total of 90 P-gp substrates were identified including 55 newly identified P-gp substrates. Substrates were confirmed using an orthogonal killing assay against HEK-293 cells transfected with P-gp. As exemplars, we confirmed that […] (cyclin-dependent kinase inhibitor); AT9283, (Janus kinase 2/3 inhibitor); ispinesib (kinesin spindle protein inhibitor); gedatolisib (PKI-587, phosphoinositide 3-kinase/mammalian target of rampamycin inhibitor); GSK-690693 (AKT inhibitor); and KW-2478 (heat shock protein 90 inhibitor) were substrates , and direct ATPase stimulation was assessed. ABCG2 was also found to confer high levels of resistance to AT9283, GSK-690693 and gedatolisib, while ispinesib, AT7519 and KW-2478 were weaker substrates.
The HeLa derivative cell line, KB-3-1, and its colchicine-selected, P-gp-overexpressing subline, KB-8-5-11 were maintained in DMEM with 10% FCS and Pen/Strep with glutamine at 37 degree C in 5% CO2. For KB-8-5-11 cells, colchicine was added to the medium at a concentration of 100 ng/mL. HEK-293 cells transfected with empty vector (pcDNA) or vector containing human ABCB1 (MDR-19) or ABCG2 (R-5) have been described previously (Robey, Lin, Qiu, Chan & Bates, 2011) and were maintained in EMEM supplemented with 10% FCS, Pen/Strep and glutamine with 2 mg/ml G418 to select for the expression of the transporter. Cultures were confirmed to be free of mycoplasma infection using the MycoAlert Mycoplasma Detection Kit (Lonza, Walkersville, MD). For the screen, assay medium was identical to culture medium except for KB-8-5-11 where colchicine was excluded from the medium.
All cell lines were plated into 1536-well plates at 500 cells/well in 5 uL media. Compounds were then pinned in dose-response using a 1536-head pin tool (Kalypsis, San Diego, CA) and plates were incubated at 37 degree C in 5% CO2 for an additional 72 h. CellTiter-Glo reagent (Promega) was dispensed into the wells, incubated for 5 min and luminescence was read on a ViewLux instrument (Perkin-Elmer). Cytotoxic compounds were defined as those that yielded a curve class of -1.1, -1.2, -2.1, -2.2, -2.3, or -2.4, a maximum response of >50% and an AC50 of < 10 uM. Cherry-picked hits from screening analysis were tested with both the KB pair of cell lines, and the pcDNA (empty vector control) and MDR-19 (P-gp overexpressing) pair were tested, in the absence and presence of tariquidar.
Potency means the concentration at half of the fitted maximal effect.

Row | SMILES | Potency | outcome
1 | CC(C)(OC1OC(CO)C(O)C(O)C1O)C1CCC(O)(CO)C2CC(O)C(C)(O)C2C1 (stereo not given) | inactive | –
2 | CCCOc1ccn2c(C(C)=O)cc(-c3ccccc3S(C)(=O)=O)c2c1 | inactive | –
3 | COc1ncc(-c2ccc3c(Nc4cc(Oc5cc(F)cc(F)c5)cc(C(=O)O)c4)c(S(=O)(=O)NC4CC4)cnc3c2)c(OC)n1 | inactive | –
4 | CC1=C2C=C(CO)C(CO)CCC2(C)CCC1=O (stereo not given) | inactive | –
5 | COC(=O)[C@H](CC1C=NC=N1)NCC12CC3CC(CC(C3)C1)C2 (stereo not given in full) | inactive | –
6 | CC1=CCC(C(C)(C)O)CC1 (stereo not given) | inactive | –
7 | CC1(C)CCCC2(C)C(CO)C3CCC2C31 (stereo not given) | inactive | –
8 | CCOC(=O)O[C@]1(C(=O)COC(=O)CC)CC[C@H]2[C@@H]3CCC4=CC(=O)C=C[C@]4(C)[C@H]3[C@@H](O)C[C@@]21C | inactive | –
9 | CC(/C=C/C1(O)C(C)CC(O)CC1(C)C)OC1OC(CO)C(O)C(O)C1O (stereo not given) | inactive | –
10 | CC(=O)OC1C(O)C(C)=C(CCC(C)CC(=O)O)C2(C)CCCC(C)(C)C12 (stereo not given) | inactive | –
11 | COc1ccc(/C=C/C(=O)O[C@@H]2[C@@H](OC(C)=O)[C@@H](OC(C)=O)[C@H](O[C@H]3[C@@H]4C=CO[C@@H](O[C@@H]5O[C@H](CO)[C@@H](O)[C@H](O)[C@H]5O)[C@@H]4[C@@]4(CO)O[C@@H]34)O[C@H]2C)cc1O | inactive | –
12 | C=C[C@H]1[C@H](O[C@@H]2O[C@H](CO)[C@@H](O)[C@H](O)[C@H]2O)OC=C(C(=O)OC)[C@H]1C[C@@H]1N[C@H](C(=O)O)Cc2c1[nH]c1ccccc21 | inactive | –
13 | CCC(NC(=O)CC(NC(=O)C(CO)NC(=O)C(CC)NC(=O)c1ccc[nH]1)c1ccccc1)C(=O)O (stereo not given) | inactive | –
14 | CC(C)CC1(C(=O)OCc2ccc(O[C@@H]3O[C@H](CO)[C@@H](O)[C@H](O)[C@H]3O)cc2)CC(=O)OC(C(=O)O)CC(=O)OCC2OC(O1)C(OC(=O)/C=C/c1ccc(O)cc1)C(O)C2O (stereo not given in full) | – | inactive [at 9.29 µM]
15 | CC1(C)CCC[C@@]2(C)[C@H]1[C@H](O)C=C1COC(=O)[C@@]12O | inactive | –
16 | C=CC1(C)C=C2C(=O)CC3C(C)(C)CCCC3(C(=O)O)C2(O)CC1 (stereo not given) | inactive | –
17 | C=C(C)[C@@H]1CC[C@](C)(O)[C@@H](OC(=O)c2ccccc2)C1 | inactive | –
18 | CC1=C2CC3OC3(C)CCC3OC3(C)CC2OC1=O (stereo not given) | inactive | –
19 | C/C(=C/CO)CC[C@@H]1[C@@]2(C)CCC[C@](C)(C(=O)O)C2CC[C@@]1(C)O (stereo not given in full) | inactive | –
20 | O=C(O)CCc1cc2ccoc2cc1O[C@@H]1O[C@H](CO[C@@H]2OC[C@](O)(CO)[C@H]2O)[C@@H](O)[C@H](O)[C@H]1O | inactive | –

Row | SMILES | Potency | outcome
21 | CC(=O)OC(C)OC(=O)C(C)c1ccc(-c2ccccc2)c(F)c1 (stereo not given) | inactive | –
22 | NC(=O)c1cccc(-c2cc(O)cc(OC(=O)NC3CCCCC3)c2)c1 | inactive | –
23 | CC(O)(CC(=O)O)CC(=O)O[C@@H]1[C@@H](O)[C@H](OCCc2ccccc2)O[C@H](CO)[C@H]1O (stereo not given in full) | inactive | –
24 | CC1(C)C(C=C(Cl)Cl)C1C(=O)OCc1cccc(Oc2ccccc2)c1 (stereo not given) | inactive | –
25 | NCc1c[nH]c(=S)n1C1CCc2c(F)cc(F)cc2C1 (stereo not given) | inactive | –
26 | C/C=C/C1=CC2=CC(=O)C(C)(O)C(OC(=O)c3c(C)cc(O)cc3O)C2CO1 (stereo not given) | inactive | –
27 | O=C(NCC(=O)N1CC[C@H](NC2CCC(O)(c3ccc(-c4ncccn4)cn3)CC2)C1)c1cccc(C(F)(F)F)c1 (stereo not given in full) | inactive | –
28 | CN1C(=O)c2ccccc2-n2c(nc3ccccc3c2=O)[C@@]12O[C@H]2c1ccccc1 | inactive | –
29 | COC(=O)C12C(=O)C(C)=C(O)C1(C)C(C)=CC1C34CCC(OC3=O)C(C)(C)C4CCC12C (stereo not given) | inactive | –
30 | Cc1c(C)c2c(c(C)c1O)CC[C@@](C)(CCC[C@H](C)CCC[C@H](C)CCCC(C)C)O2 | inactive | –
31 | COc1cc(/C=C/C(=O)OC[C@H]2O[C@H](O[C@]3(CO)O[C@H](CO)[C@@H](O)[C@@H]3O)[C@H](O)[C@@H](O)[C@@H]2O)cc(OC)c1O | inactive | –
32 | C=CC(C)(C)C12CC3C(=O)NC(Cc4cnc[nH]4)C(=O)N3C1Nc1ccccc12 (stereo not given) | inactive | –
33 | O=C1C(=O)c2ncccc2-c2cccnc21 | 1160 nM (active) | –
34 | C[C@]12CCC[C@](C)(C(=O)O)C1CCC13C=C(CO)C(CCC12)C3 (stereo not given in full) | inactive | –
35 | COc1ccc2c3c1O[C@H]1C[C@@H](O)C=C[C@@]31CCN(C)C2 | inactive | –
36 | COC12CC3C(C(C)C1=CC(=O)O2)C(O)C(OC(C)=O)C1C(C)(C)C(OC(C)=O)CCC31C (stereo not given) | inactive | –
37 | C[C@@H](O)[C@H](N)C(=O)N1CCC[C@H]1C(=O)N1CCC[C@H]1C(=O)N[C@H](C(N)=O)[C@@H](C)O (H-TPPT-NH2) | – | inactive [at 9.29 µM]
38 | CC(=O)O[C@H]1[C@H](Oc2ccccc2COC(=O)C2(O)C=CCCC2=O)O[C@H](CO)[C@@H](O)[C@@H]1O (stereo not given in full) | inactive | –
39 | CC1CCC2(NC1)OC1C(=O)C3C4CCC5CC(O[C@@H]6O[C@H](CO)[C@@H](O)[C@H](O)[C@H]6O[C@@H]6O[C@@H](C)[C@H](O)[C@@H](O)[C@H]6O)CCC5(C)C4CCC3(C)C1C2C (stereo not given in full) | inactive | –
40 | C=C[C@](C)(CC/C=C(\C)C(=O)O)O[C@@H]1OC[C@H](O)[C@H](O)[C@H]1O | inactive | –
